In the supplement of paper PMC3545927:
The list shows a part of the results. The hit rate among all sequences tested is not known here.

Molecular target: furin, P09958
Assay: furin cleavage Z-score vs untreated control; higher = more cleavage, active = 3.5 or more, inactive = 1 or less, 8 variable residues between constant flanks
Description: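 Multiplexed peptide-cDNA fusion cleavage assay. 8-mer variable peptides flanked by constant Cys-Ala (N-term) and Ala-Gly-Asn-Ala-Ser-Ala-Ser-Ala (C-term) and conjugated to a cDNA oligonucleotide were bead-immobilised via the N-terminus. They were treated with purified furin at a 1:10 enzyme:substrate ratio in 50 mM HEPES pH 7.5, 1 mM CaCl2, 100 mM NaCl for 7.5, 15 or 30 min. Released cDNA was counted by next-generation sequencing, and log counts versus no-furin controls were lowess-adjusted and converted to robust Z-scores.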

furin, P09958, sequence (P09958 whole entry): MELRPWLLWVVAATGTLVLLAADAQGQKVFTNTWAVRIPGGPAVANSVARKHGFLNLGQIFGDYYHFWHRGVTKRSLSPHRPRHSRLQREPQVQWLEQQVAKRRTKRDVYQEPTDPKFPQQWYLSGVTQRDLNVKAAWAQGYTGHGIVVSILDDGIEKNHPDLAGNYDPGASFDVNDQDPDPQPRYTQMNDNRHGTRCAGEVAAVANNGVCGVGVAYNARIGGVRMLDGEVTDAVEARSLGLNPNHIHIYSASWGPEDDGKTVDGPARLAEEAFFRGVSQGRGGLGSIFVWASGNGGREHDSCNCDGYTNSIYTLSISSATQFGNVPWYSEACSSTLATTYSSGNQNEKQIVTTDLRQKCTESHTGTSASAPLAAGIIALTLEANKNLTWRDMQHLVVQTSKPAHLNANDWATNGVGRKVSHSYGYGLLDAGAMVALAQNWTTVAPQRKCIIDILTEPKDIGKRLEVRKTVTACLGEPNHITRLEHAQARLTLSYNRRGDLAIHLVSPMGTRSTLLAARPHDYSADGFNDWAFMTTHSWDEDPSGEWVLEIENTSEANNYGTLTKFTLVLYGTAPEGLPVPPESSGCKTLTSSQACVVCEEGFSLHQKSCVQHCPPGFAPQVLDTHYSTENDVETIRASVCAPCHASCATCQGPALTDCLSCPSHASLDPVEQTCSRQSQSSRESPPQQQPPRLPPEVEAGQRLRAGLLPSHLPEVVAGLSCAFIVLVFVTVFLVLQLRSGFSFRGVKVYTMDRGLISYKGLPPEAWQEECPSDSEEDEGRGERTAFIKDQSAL

Sequence	furin cleavage Z-score (7.5 min)	furin cleavage Z-score (15 min)	furin cleavage Z-score (30 min)
CASVGLGKVLAGNASASA [HC1081]	0.567 (inactive)	0.113 (inactive)	1.61
CASKVRKSRSAGNASASA [FS-1166]	10.9 (active)	11.3 (active)	8.46 (active)
CAVLSRASRSAGNASASA [FS-104]	9.22 (active)	8.83 (active)	7.05 (active)
CALNSRSARSAGNASASA [FS-1230]	9.33 (active)	9.86 (active)	8.45 (active)
CANKSRSARSAGNASASA [FS-467]	7.95 (active)	7.93 (active)	7.08 (active)
CAMEEHSQHLAGNASASA [HC9]	-0.427 (inactive)	0.433 (inactive)	0.518 (inactive)
CASVCGPVYCAGNASASA [HC411]	-0.739 (inactive)	-0.0378 (inactive)	0.44 (inactive)
CALSQTKQSGAGNASASA [HC947]	-0.592 (inactive)	0.456 (inactive)	-0.236 (inactive)
CAWGVLAGIAAGNASASA [HC337]	-1.66 (inactive)	-1.27 (inactive)	0.739 (inactive)
CAARPDYNPPAGNASASA [HC1305]	-1.38 (inactive)	-0.196 (inactive)	-1.47 (inactive)
CAVVCCSMSWAGNASASA [HC2088]	-0.556 (inactive)	1.09	0.406 (inactive)
CARCHARKAVAGNASASA [HC1425]	0.121 (inactive)	0.298 (inactive)	-0.417 (inactive)
CACTPCSGSWAGNASASA [HC1840]	-0.759 (inactive)	-0.736 (inactive)	-0.368 (inactive)
CAYPWPLYGNAGNASASA [HC201]	-0.792 (inactive)	1.01	-0.667 (inactive)
CAPALRSARSAGNASASA [FS-66]	0.638 (inactive)	1.37	1.27
CASKSRVSRLAGNASASA [FS-1488]	3.43	1.78	3.65 (active)

Sequence	furin cleavage Z-score (7.5 min)	furin cleavage Z-score (15 min)	furin cleavage Z-score (30 min)
CASVASSSASAGNASASA [HC1259]	-0.54 (inactive)	0.0424 (inactive)	-0.501 (inactive)
CARLWRKSRSAGNASASA [FS-189]	9.72 (active)	8.99 (active)	8.13 (active)
CALNARYSRSAGNASASA [FS-52]	8.29 (active)	10.6 (active)	9.13 (active)
CASKSRSARSAGNASASA [FS-500]	10.3 (active)	8.51 (active)	6.45 (active)
CASAHRQPRLAGNASASA [FS-144]	0.7 (inactive)	0.218 (inactive)	0.636 (inactive)
CAYGSRHIRLAGNASASA [FS-1107]	0.267 (inactive)	1.21	2.07
CAMEECSEHLAGNASASA [HC1732]	0.304 (inactive)	-1.16 (inactive)	0.588 (inactive)
CAAVPCHRPSAGNASASA [HC2303]	0.31 (inactive)	-0.11 (inactive)	0.292 (inactive)
CALGKVIDTLAGNASASA [HC220]	-0.0125 (inactive)	0.316 (inactive)	-0.584 (inactive)
CATTKCSGSWAGNASASA [HC1874]	-0.691 (inactive)	-0.337 (inactive)	-0.205 (inactive)
CASKSRSSRSAGNASASA [FS-501]	8.19 (active)	9.38 (active)	7.93 (active)
CASGSRSSRSAGNASASA [FS-1409]	0.457 (inactive)	1.76	2.85
CATLSRSSRSAGNASASA [FS-1292]	6.97 (active)	8.07 (active)	7.37 (active)
CANKSRSSRSAGNASASA [FS-180]	8.13 (active)	8.25 (active)	6.67 (active)
CANKSRESRPAGNASASA [FS-1469]	-0.557 (inactive)	-0.538 (inactive)	-0.178 (inactive)
